CYP2C19 inh: human CYP2C19 inhibition | CYP2C19 Supersomes, luciferin-H EGE luminescence, 30 min | inhibition, % at 5 µM | P33261 | 21% of 96,000 active | AID 778;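 active = CYP2C19 inhibition above a set limit at 5 µM in the primary screen, cut at about 50% in these data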;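 note: plate controls were negative control wells for no effect and 2.5 mM tranylcypromine positive control for full effect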
CYP2C9 activ: activators of human CYP2C9 | P11712 | recombinant CYP2C9, luciferin-H conversion, luminescence; hits give high values; factor 1 = untreated enzyme, 0 = blocked | activation factor at 5 µM | 1.4% of 96,000 active | AID 1024;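 active = activation factor of 2 or more for CYP2C9 at a 5 µM dose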;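 note: 0 = sulfaphenazole-blocked wells and 1 = vehicle-only wells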
Target sequence (P11712 whole entry, looked up): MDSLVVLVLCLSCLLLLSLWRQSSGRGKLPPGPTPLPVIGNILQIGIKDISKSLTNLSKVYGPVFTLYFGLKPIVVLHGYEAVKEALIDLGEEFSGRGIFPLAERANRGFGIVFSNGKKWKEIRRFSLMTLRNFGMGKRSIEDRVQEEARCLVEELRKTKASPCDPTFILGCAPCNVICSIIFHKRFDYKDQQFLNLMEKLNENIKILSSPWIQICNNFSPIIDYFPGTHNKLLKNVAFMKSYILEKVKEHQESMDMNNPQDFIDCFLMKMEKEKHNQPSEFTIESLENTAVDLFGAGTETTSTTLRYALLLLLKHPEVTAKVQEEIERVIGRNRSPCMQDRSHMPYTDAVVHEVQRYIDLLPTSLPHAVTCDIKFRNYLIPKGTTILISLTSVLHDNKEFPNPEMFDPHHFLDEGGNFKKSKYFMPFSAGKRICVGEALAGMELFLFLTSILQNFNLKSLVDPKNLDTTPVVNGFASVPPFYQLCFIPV
PostGolgi yeast: growth inhibition of a yeast mutant, post-Golgi transport screen; post-Golgi transport phenotypic cell assay; inhibition, % at 10 µM; 0.9% of 98,000 active;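 note: yeast cells grown in 1536-well plates; yeast grown about 18 h at 30C before absorbance read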
PostGolgi ctrl: growth of the yeast control strain, post-Golgi counter-screen. AID 738. 5% of 98,000 active. inhibition, % at 10 µM. efflux-deficient yeast background strain, growth absorbance A615, 16 h
CYP2C9 inh: inhibitors of human CYP2C9; P11712; CYP2C9 Supersomes, luciferin-H conversion, luminescence; inhibition, % at 5 µM; 20% of 96,000 active; AID 777;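 active = blocking of liver enzyme CYP2C9 beyond about 50% at 5 µM, limit read from the data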
CYP2C19 act: activators of human cytochrome P450 2C19; activation factor at 5 µM; AID 1025; recombinant CYP2C19, luciferin-H EGE luminescence; hits give high values; 0 = fully inhibited enzyme, 1 = untreated enzyme; 96,000 tested, under 10 active;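 active = activation factor of at least 2 at 5 µM in the primary screen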;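 note: 0 = wells with 2.5 mM tranylcypromine and 1 = vehicle-only wells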
Active calls of the source: *; . = no result given. Sampled rows, rich in hits. Any-hit rate of the full collection: about 32%. Cut-off read from the data, not from the text of the source, unless noted: active = inhibition above about 30%; inactive = the rest.

SMILES	CYP2C19 inh	CYP2C9 activ	PostGolgi yeast	PostGolgi ctrl	CYP2C9 inh	CYP2C19 act
c1ccc2c(c1)oc1c(Nc3ccc4c(c3)OCCO4)ncnc12	19.5	1.1	3.7	2.8	-6.5	0.8
COc1cccc(-c2nc(CS(=O)(=O)CC(=O)Nc3cccc(C)c3C)c(C)o2)c1	1.4	1	-10.4	-3.6	1.4	1
CCOC(=O)c1cnn(-c2ccccc2)c1-c1ccccc1	47.5	0.6	0.3	19.4	43.7	0.5
CC(=O)c1cccc(S(=O)(=O)NCC(c2ccco2)N2CCCCC2)c1 (stereo not given)	75.3*	0.9	-1.9	-5.0	8.7	0.2
Cc1cc(N)c(NC2=CC(=O)CC(C)(C)C2)cc1C	7.5	1.1	5.0	-4.3	-9.1	0.9
Cc1ccc(N(C)S(=O)(=O)c2cccc(C(=O)NC3=NCCS3)c2)cc1	40.7	0.3	-2.5	14.4	69.3*	0.6
CC(C)C(=O)NC(=S)Nc1ccc(S(=O)(=O)N(C)Cc2ccccc2)cc1	40.3	0.4	5.7	10.0	55.1*	0.6
Cc1ccc2c(c1)C(c1ccncc1)=NNC(c1ccc(C(C)C)cc1)=N2	38.5	0.9	-0.2	-6.3	8.8	0.6
CCOC(=O)c1ccc2c(c1)n(CC)c(/C=C/Nc1ccccc1)[n+]2CC	9.0	1	-16.7	31.5*	-1.8	0.9
Cc1ccccc1Nc1nnc(C)c(=O)n1N	22.4	1.1	3.5	-9.0	-7.0	0.8
COc1ccc(-c2ccc(C3C(C#N)=C(N)Oc4n[nH]c(C)c43)o2)cc1 (stereo not given)	21.6	0.7	-3.4	6.9	32.3	0.8
CCn1c(NC(=O)Nc2cccc(C)c2C)cc2sccc21	47.4	0.7	-4.3	17.3	26.2	0.5
Cc1ccc(NS(=O)(=O)c2ccc(N3C(=O)CCC3=O)cc2)cc1	64.3*	0.6	25.6	-12.0	44.2	0.4
COc1cccc(/C=N/n2c(N)nc3ccccc32)c1OC	31.4	0.8	-10.5	23.6	18.9	0.7
COc1ccc(C2CC(=O)NC3=C2C(=O)CCC3)cc1Cl (stereo not given)	21.3	1.1	-0.3	10.2	-14.9	0.8
Cc1cccc(C)c1OCC(=O)N=Nc1c(O)[nH]c2ccc(Br)cc12	33.2	0.1	1.2	37.6*	87.7*	0.7
O=C(OCCN1CCCCC1)c1ccc(O)cc1	-15.4	1	-4.2	6.8	2.6	1.2
O=C1Nc2cc(Cl)c(Cl)cc2N(O)N1c1ccc(Cl)c(Cl)c1	12.5	0.5	-2.3	3.0	53.7*	0.9
O=C(NCC1COc2ccccc2O1)Nc1ccccc1F (stereo not given)	95.5*	0.2	-8.8	1.1	84.7*	0
N#Cc1c(-c2cccc(F)c2)cc(-c2ccccc2)nc1Br	-14.1	1	-0.3	0.8	-3.7	1.1
CC(=O)NC1CC2CCCC(C1)N2S(=O)(=O)c1ccccc1 (stereo not given)	50.3*	1.4	3.5	-0.8	-42.9	0.5
CC1CCN(S(=O)(=O)c2ccc3ccccc3c2)CC1	83.3*	2.7*	5.5	33.6*	-166.6	0.2
Cc1ccc(CSc2nnc([C@@H]3CCCN3)o2)cc1	50.2*	0.9	9.1	-0.6	7.5	0.5
COc1ccc(-n2c(=O)[nH]cc(C(=O)N3CCc4ccccc43)c2=O)cc1	.	.	-4.2	0.3	.	.
CC(C)(C)C(=O)[C@@H]1[C@@H]2C(=O)N(c3ccc4c(c3)OCCO4)C(=O)[C@@H]2C2c3ccccc3C=CN21 (stereo not given in full)	57.2*	0.4	-2.6	-2.1	56.7*	0.4
SMILES	CYP2C19 inh	CYP2C9 activ	PostGolgi yeast	PostGolgi ctrl	CYP2C9 inh	CYP2C19 act
Cc1ccc(-c2nnc(SCC#CCOC(=O)c3cccs3)o2)cc1	15.7	1.6	-10.6	35.6*	-55.4	0.8
CC(C)=C1SC(N2CCN(Cc3ccccc3)CC2)=NC1=O	57.0*	1.2	8.0	6.9	-19.6	0.4
CCOC(=O)c1ccccc1NS(=O)(=O)c1ccccc1F	88.6*	2.9*	4.7	9.0	-190.6	0.1
CCN=C(NCC)SC1CC(=O)N(c2ccc(OC)cc2)C1=O (stereo not given)	69.7*	1	-6.7	0.0	-1.9	0.3
CCOC(=O)N1CCC(N2CCN(S(=O)(=O)c3ccc4ccccc4c3)CC2)CC1	12.8	2.2*	-9.1	-6.5	-118.2	0.9
Cc1cc(C)c(C#N)c(=N)o1	6.1	1	12.3	2.9	-0.5	0.9
COc1ccc(S(=O)(=O)N2CCN(CCC(=O)Nc3ccccc3F)CC2)cc1	87.0*	0.1	-1.4	1.5	94.5*	0.1
Cc1c(NC(=O)NCCN2C(=O)C3C4C=CC(C4)C3C2=O)c(=O)n(-c2ccccc2)n1C (stereo not given)	-9.8	1	-21.7	1.3	-0.7	1.1
CCC(=O)N1CCc2cc(S(=O)(=O)CCC(=O)NCc3ccc4c(c3)OCO4)ccc21	22.6	0.7	-1.1	6.2	29.3	0.8
CCOC(=O)N1CCC(N2C(=O)c3ccccc3C2Nc2ccccc2C)CC1 (stereo not given)	64.7*	0.2	7.5	14.9	79.9*	0.4
CN(C(=O)c1cccc(C#N)c1)c1nnc(C2CCCO2)s1 (stereo not given)	0.9	0.9	2.4	-3.5	5.5	1
COCCNCCOCCOc1ccc(Cl)c(C)c1	32.1	1	-6.0	11.7	-3.6	0.7
O=C(NCCc1ccc(O)cc1)c1ccc(Cl)cc1	42.2	2.3*	7.0	-4.7	-131.3	0.6
CC(C)CN(C(=O)CSc1nnc2c(Cl)cc(C(F)(F)F)cn12)C1CCS(=O)(=O)C1 (stereo not given)	5.3	1.2	11.1	3.2	-16.7	0.9
Cc1ccc(NC(=O)CSC2=C(C#N)C(c3ccco3)C3=C(CCCC3=O)N2)cc1 (stereo not given)	17.8	0.6	1.2	4.4	43.3	0.8
COc1ccc(NC(=O)CSc2nnc(C)n2Cc2ccccc2)cc1	30.5	0.9	-4.7	-4.3	8.2	0.7
CCOC(=O)c1c(C)sc2c1N(C(C)=O)c1cc(Cl)ccc1S2	60.2*	0.8	2.1	26.0	22.9	0.4
COc1ccccc1-c1nc(C#N)c(N2CCCCCC2)o1	22.8	1.3	-9.8	42.1*	-25.4	0.8
COC(=O)c1cc(C(=O)OC)cc(N2C(=O)CN=C2Nc2nc(C)cc(C)n2)c1	1.0	1	6.3	-0.3	-1.3	1
Cc1nn(Cc2c(F)c(F)c(F)c(F)c2F)c(C)c1NC(=O)c1ccc(COc2ccccc2Cl)o1	53.2*	0.4	-3.8	80.1*	59.3*	0.5
Cc1ccc2cc(CN(Cc3ccco3)C(=O)NCc3ccccc3)c(=O)[nH]c2c1C	22.1	0.6	11.7	6.7	37.4	0.8
Cn1c(=O)c2c(nc(CN3CCC(C(N)=O)CC3)n2CCCc2ccccc2)n(C)c1=O	59.3*	0.3	0.3	5.6	70.7*	0.4
CCOC(=O)N1CCN(C(=O)CSc2nnc(-c3cc(OC)ccc3OC)o2)CC1	.	.	-2.4	5.3	.	.
